# Rows were chosen to be rich in hits. Some 5% of all compounds tested hit in one or more screens of this group.
# PREPL inh: human PREPL enzyme inhibition | Q4J6C6 | recombinant PREPL, fluorescence polarization activity-based probe | inhibition, % at 5.96 µM | 320,000 compounds, 0.68% hits; in the data active means inhibition above about 43%;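 further: 0% = enzyme with DMSO and 100% = wells lacking enzyme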
# AI-2 QS modul: modulates the Vibrio harveyi AI-2 quorum sensing system; Vibrio harveyi JMH597 AI-2 luminescence/OD600 ratio, 9 h; stronger effect = lower value; strain lacks LuxN and CqsS sensors; 0 = neutral-control median; AID 2094; 300,000 compounds, 0.4% hits; activity change, % at 7.5 µM; in the data active means activity change below about -75%, passing the limit was not always enough; inconclusive means no clear call, values can overlap the other calls;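 further: luminescence divided by OD600 gain over 9 h not by final OD600 alone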
# CHT allo act: allosteric activators of human choline transporter CHT | Q9GZV3 | B-score at 10 µM | CHT-expressing cells, membrane potential dye, choline EC20; stronger effect = higher value; LV-AA mutant CHT in HEK293 cells | 310,000 compounds, 0.49% hits | AID 488977;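 active means initial fluorescence not abnormally high and integrated response B-score, plate-corrected, over 3 SD above library mean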
# CHT inh: human CHT choline transport inhibition; Q9GZV3; B-score at 10 µM; AID 488975; 310,000 compounds, 0.86% hits; CHT-expressing cells, membrane potential dye, choline response; stronger effect = lower value;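 active means B-score over 3 SD under the library average, and starting fluorescence ratio not unusually high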;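 further: choline stimulus applied at its EC90 after an EC20 pre-addition; B-score computed on integrated fluorescence ratio after choline addition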
# ALR inh: inhibitors of human sulfhydryl oxidase ALR; P55789; purified ALR, DTT oxidation, H2O2 HRP-luminol luminescence; inhibition, % (no concentration beside the values); 290,000 compounds, 3.8% hits; AID 485317;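 active means mean replicate inhibition above about 79%, with every replicate also reaching it, limit read from the data; inconclusive means only one of the two criteria met; inactive means mean below limit and not every replicate reaching it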
# Target sequence (P55789 whole entry, looked up): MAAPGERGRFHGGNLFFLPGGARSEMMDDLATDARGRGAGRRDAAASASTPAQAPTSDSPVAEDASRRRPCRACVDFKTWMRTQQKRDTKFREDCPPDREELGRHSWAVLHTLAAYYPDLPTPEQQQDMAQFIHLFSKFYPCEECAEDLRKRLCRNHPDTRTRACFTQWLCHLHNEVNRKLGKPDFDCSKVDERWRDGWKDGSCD
# * = called active by the depositor; i = inactive; ? = inconclusive; · = no result given.
SMILES,PREPL inh,AI-2 QS modul,CHT allo act,CHT inh,ALR inh
COc1cc(CNc2ccc3[nH]c(=O)[nH]c3c2)cc(Br)c1OCc1ccccc1F,·,11,i,i,23
CCCCCC[n+]1c(-c2ccccc2)csc1Nc1ccccc1,9,31,i,i,-2
Cc1ccc(S(=O)(=O)Nc2nc(C)c(NC(=O)OCCCl)s2)cc1,3,42,i,i,98*
CCOC(=O)c1nn(-c2ccc(C)c(C)c2)cc1O,15,43,i,i,97*
Cc1cc(C(=O)N2CCCC(C(=O)c3cccc(C(F)(F)F)c3)C2)n[nH]1 (stereo not given),32,-7,i,i,2
O=C(Nc1ccc(O)cc1)c1ccc(C(=O)c2ccccc2)o1,7,-19,i,i,97*
Cc1ccc(CCNC(=O)CS(=O)Cc2nc(-c3cccc(C)c3)oc2C)cc1 (stereo not given),-9,36,i,i,99*
CC(OC(=O)CCN=C1NS(=O)(=O)c2ccccc21)C(=O)Nc1ccc(N(C)C)cc1 (stereo not given),21,·,i,i,99*
Cc1ccc(N2C(=O)CC(SCC(=O)Nc3ccc(S(N)(=O)=O)cc3)C2=O)cc1 (stereo not given),2,6,i,i,99*
CN(CCCNC(=O)C1CCC(=O)N1Cc1ccc(F)cc1)c1ccccc1 (stereo not given),7,34,i,i,99*
Cc1cccc(NC(=O)c2nc[nH]c2C(=O)N2CCN(c3ccccc3)CC2)c1,41,·,·,·,-1
O=C1NN(c2ccc(F)cc2)C(=O)/C1=C\c1cnn(-c2ccccc2)c1,2,10,i,i,-3
COc1ccc(C(CC(=O)N2CCOCC2)c2c(OC)cc(OC)c3ccc(=O)oc23)cc1 (stereo not given),13,8,i,i,·
Cc1ccc(-c2nc(CS(=O)CC(=O)NC(C)CCc3ccccc3)c(C)o2)cc1 (stereo not given),-5,22,i,i,93*
CCN(CC)CC(=O)c1ccc(-c2ccccc2)cc1,-9,10,i,i,99*
COc1cc(OC)c(NC(=O)CCCNC(=O)Cn2cnc3sc(C)c(C)c3c2=O)cc1Cl,14,34,i,i,34
COc1ccc(-n2nc(C(=O)NCC(=O)Nc3ccc(F)cc3)c3ccccc3c2=O)cc1,-2,22,i,i,0
O=C(NNc1ccc([N+](=O)[O-])cc1)c1ccco1,0,-26,i,i,99*
O=C(c1cc2ccccc2o1)N1CCN(C/C=C/c2ccccc2)CC1,-5,19,i,i,0
COc1ccc(CCNC(=O)CSc2nc(O)cc(=O)[nH]2)cc1OC,-9,19,i,i,95*
Nc1ccc(Oc2ccc(Br)cc2)cc1,11,28,i,i,32
Cc1ccc(S(=O)(=O)N2CCN(C(=O)Cn3c(=O)oc4ccccc43)CC2)c(C)c1,10,·,·,·,-20
CC(NC(=O)/C(C#N)=C/c1ccco1)c1ccccc1 (stereo not given),-10,20,i,i,4
CC(C(=O)OCc1nnc(-c2ccccc2)o1)N1C(=O)C2CCCCC2C1=O (stereo not given),-9,23,i,i,9
Cc1nnc(SCC(=O)N2CCCC2)n(N)c1=O,-1,3,i,i,·
SMILES,PREPL inh,AI-2 QS modul,CHT allo act,CHT inh,ALR inh
Cc1ccc(COc2ccsc2C(=O)NN)cc1,-5,11,i,i,62
Cc1cccc(N2CCN(C(=O)c3ccc4c(c3)NC(=O)C(CSCc3ccc(F)cc3)N4)CC2C)c1 (stereo not given),18,10,i,i,97*
CC1(C)CC(=O)C=C(Nc2ccc(Cl)cc2)C1,-3,16,i,i,5
CCNc1nc(NCC)n2c(SCC(=O)Nc3ccc(Br)cc3F)nnc2n1,-9,22,i,i,98*
C=CCN1C=CC(=C/C=C(/C#N)C(=O)OCC)C=C1,-3,-7,i,i,84*
CCCn1c(CCC(=O)O)ccc1-c1cccs1,1,11,i,i,99*
CCCc1cc(=O)[nH]c(SCC(=O)c2ccc3c(c2)NC(=O)CO3)n1,-9,20,i,i,97*
Cc1ccc2ncnc(NCCC(=O)O)c2c1,-1,11,i,i,-5
Cc1cc(C)c(O)c(-c2cc(C(=O)Nc3cccnc3)[nH]n2)c1,17,54,i,i,98*
CN1C2CCC1CC(NC(=O)CSCc1ccc(Cl)cc1Cl)C2 (stereo not given),24,29,i,i,98*
O=S(=O)(CC(CN1CCCCC1)N1CCCCC1)c1ccc2ccccc2c1 (stereo not given),·,30,·,·,·
COc1ccc(N2C(=O)/C(=C\c3ccco3)N=C2SCC(=O)NC(C)(C)C)cc1Cl,-3,39,i,i,·
CS(=O)(=O)N1c2ccccc2[C@]2([C@@]34C[C@H]5C(=O)N[C@@H](Cc6ccccc6)C(=O)N5[C@@H]3N(S(C)(=O)=O)c3ccccc34)C[C@H]3C(=O)N[C@@H](Cc4ccccc4)C(=O)N3[C@H]12,12,21,i,i,-1
CC(=O)c1ccc(OCc2cc(C(=O)N3CCN(c4ccccc4)CC3C)no2)cc1 (stereo not given),-14,-8,i,i,18
Cc1onc(-c2c(F)cccc2Cl)c1C(=O)Nc1cccc(S(=O)(=O)NCc2ccco2)c1,8,24,i,i,-1
O=c1oc(-c2ccco2)nc2sc3c(c12)CCCC3,72*,22,i,i,·
COc1cc(/C(C)=N/NC(=O)CSc2nc3ccccc3[nH]2)ccc1O,4,17,i,i,99*
CC1(C)OC(=O)C(=CNc2cccc(O)c2)C(=O)O1,2,9,i,i,-5
CCOCCCNC(=O)CS(=O)(=O)Cc1nc(-c2cccc(OC)c2)oc1C,5,5,i,i,98*
CN(CC(=O)Nc1ccccc1Cl)C(=O)Cn1nnc(-c2ccc(F)cc2)n1,-2,34,i,i,1
CCC(C)NC(=O)COc1ccc(OCc2ccccc2)cc1 (stereo not given),5,16,i,i,-14
O=C(c1ccc2c(c1)OCO2)N1CCN=C1SCc1cccnc1,12,17,i,i,98*
CC1(c2ccc(OC(F)F)cc2)NC(=O)N(CC(=O)Nc2ccc(OC(F)F)cc2)C1=O (stereo not given),0,-93*,i,i,-5
Cc1ccc(CNC(=O)C(Cc2ccccc2)NS(=O)(=O)c2ccc3c(c2)CCC(=O)N3)cc1 (stereo not given),1,46,i,i,-7
CC(=O)O[C@H]1C[C@@H]2CC[C@@H]3[C@H](CC[C@@]4(C)[C@H]3C[C@H]([N+]3(C)CCCCC3)[C@@H]4OC(C)=O)[C@@]2(C)C[C@@H]1N1CCCCC1,29,10,6.5*,i,-9
SMILES,PREPL inh,AI-2 QS modul,CHT allo act,CHT inh,ALR inh
Cc1ccccc1NC(=O)c1ccc2nc(N3CCOCC3)sc2c1,2,7,i,i,·
Cc1nn(-c2ccccc2)c(C)c1/C=N/NC(=O)c1cc(C23CC4CC(CC(C4)C2)C3)[nH]n1,3,23,i,-8.5*,·
CC1CCCC(C)N1S(=O)(=O)c1ccc(Cl)cc1 (stereo not given),-1,10,i,i,-5
Cc1ccc(Nc2cc(C)nc(N3CCOCC3)n2)cc1,4,9,i,i,10
CC1CCN(C(=O)/C=C/c2ccc(C(C)(C)C)cc2)CC1,12,-89*,i,i,5
COc1ccc(OC)c(CNc2ncc(-c3cccc([N+](=O)[O-])c3)n2C)c1,13,-7,i,i,98*

# Assay outcomes from PubChem BioAssay.
